Measurements: PubChem BioAssay (Tox21)
A number with no mark means an inactive call. Entries that show only a call come without a potency. Calls of active or inactive are those of the source. Unless noted, the call rests on the fitted dose curve.

Target: KiSS-1 receptor (Homo sapiens) (UniProt Q969F8)
Assay: Human kisspeptin (KISS1R) small molecule agonists, calcium flux assay in KISS1R-HEK293 cells (AID 1920064; active means well fitted activation curve with a large enough effect in the repeat runs)
Conditions: KISS1R-HEK293, calcium flux fluorescence, agonist; series mostly up to 76.8 µM
Procedure, shortened: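 HEK293 cells stably expressing human KISS1R were plated 18 h at 37 °C, loaded with calcium dye for 1 h at 37 °C, then given compound by pin tool. Fluorescence (Ex/Em 480/540) was read kinetically for 3 min.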

Sequence of KiSS-1 receptor (Homo sapiens) (Q969F8 whole entry, looked up): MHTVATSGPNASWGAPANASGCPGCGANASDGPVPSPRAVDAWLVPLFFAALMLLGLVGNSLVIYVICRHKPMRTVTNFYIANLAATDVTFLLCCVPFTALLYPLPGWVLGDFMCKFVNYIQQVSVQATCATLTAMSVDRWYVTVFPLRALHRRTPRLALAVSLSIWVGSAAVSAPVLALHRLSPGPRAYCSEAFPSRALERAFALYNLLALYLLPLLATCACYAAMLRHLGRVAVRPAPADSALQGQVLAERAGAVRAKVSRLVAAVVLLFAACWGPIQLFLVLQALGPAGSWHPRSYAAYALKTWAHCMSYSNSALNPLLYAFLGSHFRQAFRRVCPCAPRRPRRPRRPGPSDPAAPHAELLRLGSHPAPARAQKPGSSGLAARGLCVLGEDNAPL

Row | SMILES | Potency | activation
1 | CC1CCC(CO)CC1 (stereo not given) | inactive | –
2 | Cc1c[nH]c(=S)[nH]c1=O | inactive | –
3 | CC(=O)OC1C2(C)CCC(C2)C1(C)C (stereo not given) | inactive | –
4 | COP(=O)(OC)OC(c1ccc(Cl)cc1)P(=O)(OC)OC (stereo not given) | inactive | –
5 | CCC(Cl)CC(Cl)C(Cl)C(Cl)C(Cl)C(C)Cl (stereo not given) | – | -1.96% [at 15.8 µM]
6 | O=C(O)c1ccc(S(=O)(=O)O)cc1C(=O)O | inactive | –
7 | CCCOC(=O)CCCCC(=O)OCCC | inactive | –
8 | CCCCCCC[N+](CC)(CC)CCCCc1ccc(Cl)cc1 | inactive | –
9 | O=C1CCCCCCCCCCCC(=O)OCCO1 | inactive | –
10 | CCCCCCCCCCl | inactive | –
11 | CC(C)CCCCCCOC(=O)C1CCCCC1C(=O)OCCCCCCC(C)C (stereo not given) | inactive | –
12 | O=S(=O)(O)c1cc(O)c2ccc(Nc3ccccc3)cc2c1 | inactive | –
13 | SC1CCCC1 | inactive | –
14 | N#CCCN(CCO)CCO | inactive | –
15 | CC(C)O.CC(C)O.CCOC(=O)/C=C(\C)O.CCOC(=O)/C=C(\C)O.[Ti] | inactive | –
16 | Cn1cc(C(=O)[C@@H]2CCc3nc[nH]c3C2)c2ccccc21 | inactive | –
17 | CC1=C(O)C(=O)CO1 | inactive | –
18 | Cc1ccc2ccc3cccc4ccc1c2c34 | inactive | –
19 | O=C(OCC(COC(=O)c1cccnc1)(COC(=O)c1cccnc1)COC(=O)c1cccnc1)c1cccnc1 | inactive | –
20 | NC(=O)N(O)[C@@H]1COc2cc(OCc3ccccc3)ccc21 | inactive | –

Row | SMILES | Potency | activation
21 | CN1C(CSCC(F)(F)F)Nc2cc(Cl)c(S(N)(=O)=O)cc2S1(=O)=O (stereo not given) | inactive | –
22 | Nc1ccc2cc(S(=O)(=O)O)cc(O)c2c1N=Nc1ccccc1C(F)(F)F | inactive | –
23 | CC[C@H](C)C(=O)O[C@H]1C[C@H](O)C=C2C=C[C@H](C)[C@H](CC[C@@H](O)C[C@@H](O)CC(=O)O)[C@H]21 | inactive | –
24 | CCCCOCCOCCOCc1cc2c(cc1CCC)OCO2 | inactive | –
25 | CCCC(=O)O[C@]1(C(=O)COC(=O)CC)CC[C@H]2[C@@H]3CCC4=CC(=O)CC[C@]4(C)[C@H]3[C@@H](O)C[C@@]21C | – | -0.661% [at 15.8 µM]
26 | CCN1C=CN(C)C1C (stereo not given) | inactive | –
27 | CC1CCC(=O)C1=O (stereo not given) | inactive | –
28 | COc1ccc(CCN(C)CCCN2CCc3cc(OC)c(OC)cc3CC2=O)cc1OC | inactive | –
29 | CSc1ccc(C=O)cc1 | inactive | –
30 | OCCC1CCCCN1 (stereo not given) | inactive | –
31 | C=C(C)C(=O)OCCOc1ccccc1 | inactive | –
32 | OCCCCCCCCCCCCBr | inactive | –
33 | C/C=C/C=N/NC(=O)c1ccncc1 | inactive | –
34 | COc1ccc2cc1Oc1ccc(cc1)C[C@H]1c3c(cc4c(c3Oc3cc5c(cc3OC)CCN(C)[C@@H]5C2)OCO4)CCN1C | inactive | –
35 | Cc1cc(O)c2c(O)c3c(O)cccc3cc2c1 | inactive | –
36 | Cc1ncc([N+](=O)[O-])n1CC(O)CCl (stereo not given) | inactive | –
37 | Cc1c(N)cccc1N | inactive | –
38 | Oc1cccc(Nc2ccccc2)c1 | inactive | –
39 | NNC(=O)OCc1ccccc1 | inactive | –
40 | C[C@@H]1C[C@H]2[C@@H]3C[C@H](F)C4=CC(=O)C=C[C@]4(C)[C@@]3(F)[C@@H](O)C[C@]2(C)[C@@]1(O)C(=O)CO | inactive | –

Tested on: not listed separately
Assay: G protein-coupled receptor (GPCR) small molecule agonists, calcium flux assay: HEK293 wild type cell line counter screen (AID 1920065)
Conditions: HEK293 WT calcium flux, fluorescence, agonist mode; series mostly up to 57.6 µM
Procedure, shortened: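 Cells were plated and cultured 18 h at 37 C/5% CO2, then loaded with calcium dye for 1 h at 37 C. Compounds in DMSO were pin-transferred in agonist mode, and fluorescence (Ex/Em 480/540) was read kinetically for 3 min at 1 s intervals.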

Row | SMILES | Potency | activation
41 | CC1CCC(CO)CC1 (stereo not given) | inactive | –
42 | Cc1c[nH]c(=S)[nH]c1=O | inactive | –
43 | CC(=O)OC1C2(C)CCC(C2)C1(C)C (stereo not given) | inactive | –
44 | COP(=O)(OC)OC(c1ccc(Cl)cc1)P(=O)(OC)OC (stereo not given) | inactive | –
45 | CCC(Cl)CC(Cl)C(Cl)C(Cl)C(Cl)C(C)Cl (stereo not given) | – | 0.622% [at 11.8 µM]
46 | O=C(O)c1ccc(S(=O)(=O)O)cc1C(=O)O | inactive | –
47 | CCCOC(=O)CCCCC(=O)OCCC | inactive | –
48 | CCCCCCC[N+](CC)(CC)CCCCc1ccc(Cl)cc1 | inactive | –
49 | O=C1CCCCCCCCCCCC(=O)OCCO1 | inactive | –
50 | CCCCCCCCCCl | inactive | –
51 | CC(C)CCCCCCOC(=O)C1CCCCC1C(=O)OCCCCCCC(C)C (stereo not given) | inactive | –
52 | O=S(=O)(O)c1cc(O)c2ccc(Nc3ccccc3)cc2c1 | inactive | –
53 | SC1CCCC1 | inactive | –
54 | N#CCCN(CCO)CCO | inactive | –
55 | CC(C)O.CC(C)O.CCOC(=O)/C=C(\C)O.CCOC(=O)/C=C(\C)O.[Ti] | inactive | –
56 | Cn1cc(C(=O)[C@@H]2CCc3nc[nH]c3C2)c2ccccc21 | inactive | –
57 | CC1=C(O)C(=O)CO1 | inactive | –
58 | Cc1ccc2ccc3cccc4ccc1c2c34 | inactive | –
59 | O=C(OCC(COC(=O)c1cccnc1)(COC(=O)c1cccnc1)COC(=O)c1cccnc1)c1cccnc1 | inactive | –
60 | NC(=O)N(O)[C@@H]1COc2cc(OCc3ccccc3)ccc21 | inactive | –

Row | SMILES | Potency | activation
61 | CN1C(CSCC(F)(F)F)Nc2cc(Cl)c(S(N)(=O)=O)cc2S1(=O)=O (stereo not given) | inactive | –
62 | Nc1ccc2cc(S(=O)(=O)O)cc(O)c2c1N=Nc1ccccc1C(F)(F)F | inactive | –
63 | CC[C@H](C)C(=O)O[C@H]1C[C@H](O)C=C2C=C[C@H](C)[C@H](CC[C@@H](O)C[C@@H](O)CC(=O)O)[C@H]21 | inactive | –
64 | CCCCOCCOCCOCc1cc2c(cc1CCC)OCO2 | inactive | –
65 | CCCC(=O)O[C@]1(C(=O)COC(=O)CC)CC[C@H]2[C@@H]3CCC4=CC(=O)CC[C@]4(C)[C@H]3[C@@H](O)C[C@@]21C | – | -0.97% [at 11.8 µM]
66 | CCN1C=CN(C)C1C (stereo not given) | inactive | –
67 | CC1CCC(=O)C1=O (stereo not given) | inactive | –
68 | COc1ccc(CCN(C)CCCN2CCc3cc(OC)c(OC)cc3CC2=O)cc1OC | inactive | –
69 | CSc1ccc(C=O)cc1 | inactive | –
70 | OCCC1CCCCN1 (stereo not given) | inactive | –
71 | C=C(C)C(=O)OCCOc1ccccc1 | inactive | –
72 | OCCCCCCCCCCCCBr | inactive | –
73 | C/C=C/C=N/NC(=O)c1ccncc1 | inactive | –
74 | COc1ccc2cc1Oc1ccc(cc1)C[C@H]1c3c(cc4c(c3Oc3cc5c(cc3OC)CCN(C)[C@@H]5C2)OCO4)CCN1C | inactive | –
75 | Cc1cc(O)c2c(O)c3c(O)cccc3cc2c1 | inactive | –
76 | Cc1ncc([N+](=O)[O-])n1CC(O)CCl (stereo not given) | inactive | –
77 | Cc1c(N)cccc1N | inactive | –
78 | Oc1cccc(Nc2ccccc2)c1 | inactive | –
79 | NNC(=O)OCc1ccccc1 | inactive | –
80 | C[C@@H]1C[C@H]2[C@@H]3C[C@H](F)C4=CC(=O)C=C[C@]4(C)[C@@]3(F)[C@@H](O)C[C@]2(C)[C@@]1(O)C(=O)CO | inactive | –
